In one assay the target is JDP2. Put plainly: pooled miR-30 sensor sort-seq; sequence = guide strand. Particulars: shRNA.
Sequence TAGCTCACTTTTCACGGGCTGG displayed a sensor-assay potency score (higher = more potent) of -0.699.

TTTGGTTGCAACTCATGGCTTT returned a sensor-assay potency score (higher = more potent) of 0.0923.

On to TCTTCTTGTTCCGGCATCGGGC, for which the sensor-assay potency score (higher = more potent) was -0.866.

In turn, TATACTGTATCACATCGAGTGA showed a sensor-assay potency score (higher = more potent) of -0.648.

In the case of TTAGGAGTTACACACAACGGCC, the sensor-assay potency score (higher = more potent) is -1.56.

The sequence TTTATACTGTATCACATCGAGT gave a sensor-assay potency score (higher = more potent) of -0.987.

Sequence TACTGTATCACATCGAGTGATT showed a sensor-assay potency score (higher = more potent) of -0.618.

In the case of TTTCATTCTGAGTTCCATCCTC, the sensor-assay potency score (higher = more potent) was 0.428.

With TATCTGTTCATAACAAACAAAC, the sensor-assay potency score (higher = more potent) is -1.71.

The sequence ATAACAAACAAACCATAGCATA yielded a sensor-assay potency score (higher = more potent) of -1.75.

As for TTTCCTTCGCTCCTCTTCCTCA, the sensor-assay potency score (higher = more potent) is -0.612.

On to TAAACATTCGGTGAGTATGTGC, for which the sensor-assay potency score (higher = more potent) is -0.401.

Another assay concerns the target JMJD1C. The assay is described as above. Particulars: shRNA.
As to TATCTTGTCAACATCTTTCCCA, the sensor-assay potency score (higher = more potent) was determined as 0.56.

For TTTACATTTATCTTGGAGGTTT, the sensor-assay potency score (higher = more potent) was -0.435.

In turn, TATCTCTAGAACTCTTCCTTTC yielded a sensor-assay potency score (higher = more potent) of -0.557.

For TTAACTTGTTATCTGTGCCTAC, the sensor-assay potency score (higher = more potent) is 0.548.

With TTCAATTTTAAAACAACTGTTT, the sensor-assay potency score (higher = more potent) was -0.691.

The sequence TAGTCTTGAAGTCTTCTCCTGA gave a sensor-assay potency score (higher = more potent) of 0.704.

In turn, ATCTATTCTAACTACTCCGTTT showed a sensor-assay potency score (higher = more potent) of -1.09.

In the case of TTTATCTCTAGAACTCTTCCTT, the sensor-assay potency score (higher = more potent) came to 0.72.

In turn, ATTGACAGAACTTATCACCTAT showed a sensor-assay potency score (higher = more potent) of 0.441.

A further assay has as its target JMJD8. The description is as above. To be noted: shRNA.
On to TTTGTGGTAGGAGTAGGTGTTG, for which the sensor-assay potency score (higher = more potent) is -1.04.

Take TACAGCACCTCACCAGCCCGGA: the sensor-assay potency score (higher = more potent) is -0.942.

TATACATAGTTTATGTTCCTGG came in with a sensor-assay potency score (higher = more potent) of -0.256.

TAGATCACTTCTGAGTACCCGG: the sensor-assay potency score (higher = more potent) was -0.223.

In turn, TAGGAGTAGGTGTTGGCGGTGC displayed a sensor-assay potency score (higher = more potent) of 0.392.

Turning to TTGTGGTAGGAGTAGGTGTTGG, the sensor-assay potency score (higher = more potent) was -1.22.

Consider TACGACCGTAGATCACTTCTGA, for which the sensor-assay potency score (higher = more potent) came out at 0.324.

As to TATCTGTGTAATAAAATCCGTG, the sensor-assay potency score (higher = more potent) was -0.911.

Consider TTGAGCGTAGCATGCCACCAGC, for which the sensor-assay potency score (higher = more potent) was -0.983.

The sequence TACTGCTGCACGAACTCCGCGT showed a sensor-assay potency score (higher = more potent) of -0.255.

For TTATTGACGCATTCATCTCTGA, the sensor-assay potency score (higher = more potent) was -0.0992.

In the case of TAGCATGCCACCAGCGGTCGGG, the sensor-assay potency score (higher = more potent) was -0.51.

A further assay has as its target JOSD1. Described as above. Particulars: shRNA.
Sequence TTTCCCAGCATGCTCTTCTTGT came in with a sensor-assay potency score (higher = more potent) of -0.498.

The sequence TGATGTTTTAGAAACTTCCTGA displayed a sensor-assay potency score (higher = more potent) of 0.299.

In the case of TTTTAGAAACTTCCTGAGCTCG, the sensor-assay potency score (higher = more potent) is -0.609.

The sequence TTGAGTTTGGAGTCGAGGTTGT had a sensor-assay potency score (higher = more potent) of 0.206.

In turn, TTTAGAAACTTCCTGAGCTCGC gave a sensor-assay potency score (higher = more potent) of 0.218.

Values taken from the OligoGym collection.
Note: reference of the scale not given here.
